D3 antag = D3 dopamine receptor (human) antagonism | P35462 | D3R cells, DiscoveRx beta-arrestin luminescence, antagonist mode; stronger effect = lower value | max response, negative = inhibition, % | hit rate 2.5% among 360,000; in the data active = max response below about -50%; inconclusive = no clear call, values can overlap the other calls; also: % is scaled to controls: 0 for no effect and ±100 for the full control effect
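Cells expressing the human receptor were seeded at 1500 cells/well, incubated overnight at 37 degrees C in 5% CO2, then exposed to library compounds with dopamine controls for 90 minutes at 37 degrees C before luminescent detection.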
a7 integrin act = integrin-mediated muscular dystrophy alleviation activation | alpha7betagal myoblasts, beta-gal FDG fluorescence, 48 h | Potency, µM (doses to about 38.3 µM), inactives show at the top dose activation, hits mostly activators | hit rate 0.064% among 350,000;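 also: potency is read from the fitted curve at half-maximal effect; 100% = response of the positive control SU9516; nearly all actives have a fitted effect of over 60% in size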
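Alpha7betagal+/- myoblasts (passage 13) were plated 16-24 hr, then exposed to compounds (1:260 dilution of DMSO stock) for 48 hours at 37C. After MPER lysis, β-galactosidase reporter activity was read as FDG fluorescence (ex 480/em 540) after 30 minutes.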
mIDH1 inhibitor = inhibitors of human mutant IDH1 R132H; O75874; IDH1-R132H enzyme, NADPH consumption, diaphorase/resazurin fluorescence; Potency, µM (titrated, usually from 76.6 µM), without a hit: at the highest dose activity change, negative = inhibition, most hits filed as inhibitors; hit rate 0.093% among 390,000; AID 602179; also: potency is read from the fitted curve at half-maximal effect; % is scaled to controls: 0 for no effect and ±100 for the full control effect; nearly all actives have a fitted effect of over 65% in size
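IDH1-R132H (0.5 ug/mL) preincubated 30 min with compound, then NADPH (0.016 mM) and alpha-KG (2 mM) added; 80 min at RT, pH 7.5. Remaining NADPH coupled via diaphorase/resazurin to fluorescence (540/590 nm); concentration-response curves normalized to no-enzyme control.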
B2AR arrestin = beta2AR (human) beta-arrestin recruitment activity. P07550. beta-arrestin recruitment to beta2AR, cell-based reporter. Potency, µM (series often up to 46.1 µM), for inactives: at the top dose activation, actives largely listed as activators. hit rate 0.02% among 330,000;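 also: potency is read from the fitted curve at half-maximal effect; 0% = DMSO controls and full agonism = EC100 isoproterenol or metaproterenol; nearly all actives have a fitted effect of over 65% in size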
Target sequence (P07550 whole entry, looked up): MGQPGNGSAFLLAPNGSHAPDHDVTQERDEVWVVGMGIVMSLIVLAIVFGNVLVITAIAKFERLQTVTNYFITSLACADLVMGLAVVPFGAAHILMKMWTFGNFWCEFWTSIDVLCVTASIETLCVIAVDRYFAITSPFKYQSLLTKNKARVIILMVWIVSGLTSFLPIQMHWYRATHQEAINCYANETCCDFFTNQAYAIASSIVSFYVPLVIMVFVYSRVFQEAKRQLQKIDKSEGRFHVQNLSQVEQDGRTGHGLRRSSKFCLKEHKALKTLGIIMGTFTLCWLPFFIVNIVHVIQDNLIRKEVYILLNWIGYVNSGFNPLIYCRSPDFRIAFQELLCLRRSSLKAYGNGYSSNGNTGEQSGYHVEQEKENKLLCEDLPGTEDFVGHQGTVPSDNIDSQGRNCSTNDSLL
DRD3 agonist = D3 dopamine receptor (human) agonism; P35462; D3R DiscoveRx beta-arrestin cells, luminescence, 90 min; max activation, %; hit rate 0.58% among 410,000; AID 652048; in the data active = max activation above about 30%; also: 0% is about no effect
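Agonist-mode cell screen: cells plated at 1500/well and incubated overnight at 37 °C, then exposed to library compounds for 90 min at 37 °C. Detection reagent was added for 30–60 min at room temperature, and luminescence was read.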
* = called active by the depositor; ? = inconclusive; · = not tested or not shown; [ ] = dose if it differs, or a comment. A selection: hits, their analogues and other compounds. The true share with any hit is near 2.9%. Unless noted, calls follow the shape of the dose curve; as a rule, active = well fitted curve in the direction sought with a large enough effect; inconclusive = small, poorly fitted or top-dose-only effect, or another doubt; inactive = no such curve, though single readings can be large; an effect the other way counts as inactive or inconclusive.

SMILES	D3 antag	a7 integrin act	mIDH1 inhibitor	B2AR arrestin	DRD3 agonist
Cc1[nH]n2c(=O)c3c(nc2c1-c1ccccc1)CCC3	?	12%	12%	0%	-29
COC(=O)c1ccc(NC(=O)CN2CCN(c3ccccc3)CC2)cc1	-25	-1%[7.66 µM]	3%	0%	33*
COc1ccc(C(C(=O)NC2CCCC2)n2c(CSCCOc3ccccc3)nc3ccccc32)cc1 (configuration not stated)	-20	·	·	·	-21
O=C(c1ccccc1)c1ccc(OCCCN2CCCC2)cc1	-6	24%	23%	0%	-14
CN(C)c1ccc(P(=O)(CC(=O)N/N=C/c2ccc(C#N)cc2)OCCCl)cc1 (configuration not stated)	-63*	5%	-7%	0%	-25
CC(CNC(=O)Cn1ccc2cc(S(=O)(=O)N3CCCCC3)ccc21)c1ccccc1 (configuration not stated)	·	·	4%	·	-5
Cc1ccc(CN(Cc2ccco2)C(=O)COc2ccccc2C)cc1	·	·	21%	·	36*
Cc1ccc(CN2CCN(/N=C/c3cccs3)CC2)cc1	-59*	19%	2%	0%	-8
CCOCC(=O)N(CC)Cc1ccccc1	5	6%	-12%	0%	6
CCSc1ccc(-c2nn(-c3ccccc3)cc2/C=C(/C#N)C(=O)NCCCOC)cc1	15	-3%	6%	-1%	37*
Clc1ccc(CN2CCc3c([nH]c4ccccc34)C2)cc1Cl	14	-59%	1%	0%	2
CC(=O)OC(COc1ccccc1)Cn1cnc2cc(C)c(C)cc21 (configuration not stated)	-59*	-6%	12%	0%	0
Cc1nc(SC(C)C(=O)Nc2ccccc2Cl)cc(-c2ccccc2)n1 (configuration not stated)	·	·	0%	·	17
O=C(CC12CC3CC(CC(C3)C1)C2)N1CCCC1	-13	-11%	10%	0%	-8
Cc1ccc(/C=C/C(=O)c2ccccc(=O)c2O)c(C)c1	-9	-4%	7%	?	2
CC(=O)c1ccc(NC(=O)CSc2cn(CC(=O)N3CCCCC3)c3ccccc23)cc1	·	·	16%	·	-7
COc1ccccc1CNS(=O)(=O)c1cc(C(=O)Nc2cccc(C(F)(F)F)c2)ccc1F	·	·	-9%	·	-8
COc1ccc(C(=O)O)cc1S(N)(=O)=O	-60*	19%	3%	0%	-12
Brc1c(CSc2nc3ccccc3o2)nc2ncccn12	-6	-22%	8%	0%	3
Cc1c(C(=O)OCCN2CCCCC2)oc2ccccc12	-61*	13%	9%	0%	-4
O=C(NCCN1CCC(n2c(=O)[nH]c3ccccc32)CC1)c1cccc(Cl)c1	-98*	·	·	·	-12
Cc1cc(NC(=O)CCC(=O)N(Cc2cccnc2)C(C(=O)NC(C)(C)C)c2ccccc2Cl)no1 (configuration not stated)	11	4µM*	-5%	0%	11
COc1cc2c(Nc3ccc(Br)cc3F)ncnc2cc1OCC1CCN(C)CC1	·	·	·	·	-11
CCN(CC(=O)Nc1ccc(NC(C)=O)cc1)C(=O)CN1C(=O)C2CCCCC2C1=O (configuration not stated)	-9	-29%	-5%	-1%	5
Cc1ccc(-c2csc(C3C(N)=NC(S)=C(C#N)C34CCCCC4)n2)cc1 (configuration not stated)	-72*	9%	-25%	0%	7
Cc1cc(C)cc(Cn2ncc(Cl)c(Cl)c2=O)c1	-59*	-54%	7%	0%	-9
CCc1cccc(N2C(=O)CSC23C(=O)Nc2ccccc23)c1 (configuration not stated)	·	·	-11%	·	7
C=CCNCCOc1ccc(C)cc1[N+](=O)[O-]	-72*	?	-7%	0%	-13

Bioassay records (PubChem)
